From PubChem BioAssay
Calls of active or inactive are those of the source.

Assays:
[1] = system: PRMT1 (protein arginine N-methyltransferase 1); assay: PRMT1 binders on small-molecule microarrays, primary screen, biochemical, small-molecule microarray, 635 nm fluorescence (AID 1088); settings: small-molecule microarray binding, higher = more signal;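 also: binding of Prmt1 protein to compounds spotted on small-molecule microarray slides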
[2] = yeast growth modulation, basal conditions, primary screen, YJM789 clinical isolate, OD600, 24 h (AID 1089);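 also: growth of clinical yeast isolate S. cerevisiae YJM 789 seeded 1000 cells per well; test concentration not given here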; settings: S. cerevisiae YJM789 growth, higher = more signal, called active from +8 up or from −8 down
[3] = fission yeast growth modulation, primary screen, strain 972, OD600, 24 h, no modulator (AID 1090);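 also: basal condition with compound alone and no growth modifier present; test concentration not given here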; settings: S. pombe 972 growth, higher = more signal, called active from +8 up or from −8 down
[4] = S. cerevisiae growth modulation with rapamycin, primary screen, strain BY4716, OD600, 96 h (AID 1091); settings: higher = more signal, called active from +8 up or from −8 down; also: test concentration not given here
[5] = molecular target: Torsin-1A-interacting protein 2 (Homo sapiens) (UniProt Q8NFQ8); assay: LULL1 binders on small-molecule microarray, primary screen, cell lysate, human LULL1 lysate, 635/667 nm fluorescence (AID 1092); settings: hLULL1 lysate binding, 635 nm fluorescence, higher = more signal;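 also: probe is lysate of COS7 cells overexpressing human LULL1; score merges per-feature 667 nm fluorescence with signal-to-noise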
[6] = E. coli growth modulation, two-sided OD650, primary screen, E. coli filamentation project, strain DRC41, 24 h (AID 1093); settings: OD650, 24 h, higher = more signal, called active from +8 up or from −8 down;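 also: MC1000 strain lacking acrAB efflux and sulA so SOS filamentation is blocked; test concentration not given here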
[7] = small-molecule microarray binders of probe aLefty2, primary screen, biochemical, biotinylated probe, 635/667 nm fluorescence (AID 1094); settings: higher = more signal;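 also: score merges spot fluorescence near 667 nm with spot signal-to-noise ratio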
[8] = system: Noggin (protein binding on small-molecule microarray); assay: Noggin binders on small-molecule microarray, primary screen, biochemical, 635/667 nm fluorescence (AID 1095); settings: 635 nm fluorescence, higher = more signal;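 also: score merges 667 nm feature fluorescence with signal to noise over triplicate slides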
[9] = molecular target: Neurogenic locus notch homolog protein 3 (Homo sapiens) (UniProt Q9UM47); assay: NOTCH3 binders on small-molecule microarray, primary screen, biochemical, 635/667 nm fluorescence (AID 1096); settings: NOTCH3 binding, 635 nm fluorescence, higher = more signal
[10] = small-molecule microarray binders of probe aEGFR, primary screen, biochemical, biotinylated probe, 635/667 nm fluorescence (AID 1097); settings: higher = more signal;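 also: probe is a biotinylated anti-EGFR antibody binding compounds printed on slides; score combines fluorescence near 667 nm and signal to noise of each spot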
[11] = system: Plasmodium falciparum Sir2 (PF13_0152, Sir2A); assay: pfSir2 binders on small-molecule microarrays, primary screen, biochemical, small-molecule microarray, 635 nm fluorescence (AID 1098); settings: small-molecule microarray binding, fluorescence 635 nm; higher = more signal;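 also: score merges spot fluorescence intensity with its signal-to-noise ratio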
[12] = small-molecule microarray binders of probe aDKK1, primary screen, biochemical, biotinylated probe, 635/667 nm fluorescence (AID 1099); settings: higher = more signal;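 also: score merges 667nm spot fluorescence with signal to noise across triplicate slides; reference of the scale not given here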
[13] = small-molecule microarray binders of probe aCHRDL2, primary screen, biochemical, biotinylated probe, 635/667 nm fluorescence (AID 1100); settings: higher = more signal
[14] = splicing luciferase reporter signal modulators, primary screen, spliceosome inhibition project, cell-based, HEK293, splice +/- reporter (AID 1101); settings: luminescence, 24 h, higher = more signal, called active from +8 up or from −8 down;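 also: HEK293 cells carrying a splicing-competent luciferase reporter gene; test concentration not given here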
[15] = molecular target: Fibroblast growth factor 10 (Homo sapiens) (UniProt O15520); assay: FGF10 binders on small-molecule microarrays, primary screen, biochemical, small-molecule microarray, 635 nm fluorescence (AID 1102); settings: FGF10 binding, fluorescence 635 nm, higher = more signal
[16] = system: glycogen synthase kinase-3 (GSK3A per assay name; protocol says GSK3B); assay: GSK3 binders on small-molecule microarrays, primary screen, biochemical, small-molecule microarray, 635 nm fluorescence, GSK3A (AID 1103); settings: small-molecule microarray binding, fluorescence 635 nm; higher = more signal; also: the record names both GSK3A and GSK3B
[17] = molecular target: Epidermal growth factor receptor (Homo sapiens) (UniProt P00533); assay: EGFR binders on small-molecule microarrays, primary screen, biochemical, small-molecule microarray, 635 nm fluorescence (AID 1104); settings: EGFR binding, higher = more signal;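 also: score merges 667 nm emission intensity with spot signal to noise over triplicate slides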
[18] = molecular target: Follistatin-related protein 3 (Homo sapiens) (UniProt O95633); assay: FSTL3 binders on small-molecule microarrays, primary screen, biochemical, small-molecule microarray, 635 nm fluorescence (AID 1105); settings: FSTL3 binding, higher = more signal;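 also: score merges emission near 667 nm and signal to noise per printed spot across three slides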
[19] = molecular target: Dickkopf-related protein 1 (Homo sapiens) (UniProt O94907); assay: DKK1 binders on small-molecule microarrays, primary screen, biochemical, small-molecule microarray, 635 nm fluorescence scan (AID 1106); settings: DKK1 binding, higher = more signal;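 also: score merges emission near 667 nm with signal to noise over three replicate slides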
[20] = system: Inhibin beta A chain (activin A); assay: INHBA (activin A) binders on microarrays, primary screen, biochemical, small-molecule microarray, 635 nm fluorescence scan (AID 1107); settings: small-molecule microarray binding, higher = more signal;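 also: mouse activin A protein probed at 4.33 µg/mL on printed slides; score merges bound-protein fluorescence near 667 nm with spot signal-to-noise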

Follistatin-related protein 3 (Homo sapiens), sequence (O95633 whole entry, looked up): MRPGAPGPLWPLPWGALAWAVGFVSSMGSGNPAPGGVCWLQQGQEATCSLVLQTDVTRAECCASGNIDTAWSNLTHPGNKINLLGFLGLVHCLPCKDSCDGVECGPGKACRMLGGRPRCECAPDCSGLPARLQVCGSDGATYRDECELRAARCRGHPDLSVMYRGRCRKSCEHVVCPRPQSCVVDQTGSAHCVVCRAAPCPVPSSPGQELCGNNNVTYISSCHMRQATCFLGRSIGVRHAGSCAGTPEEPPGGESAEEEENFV
Torsin-1A-interacting protein 2 (Homo sapiens), sequence (Q8NFQ8 whole entry, looked up): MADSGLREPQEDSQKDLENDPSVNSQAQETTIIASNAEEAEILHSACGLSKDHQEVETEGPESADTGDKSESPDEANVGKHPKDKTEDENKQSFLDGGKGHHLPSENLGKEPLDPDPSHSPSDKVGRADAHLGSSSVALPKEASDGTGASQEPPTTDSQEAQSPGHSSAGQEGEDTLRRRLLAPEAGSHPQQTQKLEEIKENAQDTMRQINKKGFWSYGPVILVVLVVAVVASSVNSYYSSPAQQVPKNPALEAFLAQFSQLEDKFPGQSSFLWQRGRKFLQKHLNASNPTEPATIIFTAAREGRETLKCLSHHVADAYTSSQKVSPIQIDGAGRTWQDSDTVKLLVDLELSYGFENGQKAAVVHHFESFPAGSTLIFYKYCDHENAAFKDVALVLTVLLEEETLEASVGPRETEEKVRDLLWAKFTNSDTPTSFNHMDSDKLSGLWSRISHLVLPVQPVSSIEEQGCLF
Dickkopf-related protein 1 (Homo sapiens), sequence (O94907 whole entry, looked up): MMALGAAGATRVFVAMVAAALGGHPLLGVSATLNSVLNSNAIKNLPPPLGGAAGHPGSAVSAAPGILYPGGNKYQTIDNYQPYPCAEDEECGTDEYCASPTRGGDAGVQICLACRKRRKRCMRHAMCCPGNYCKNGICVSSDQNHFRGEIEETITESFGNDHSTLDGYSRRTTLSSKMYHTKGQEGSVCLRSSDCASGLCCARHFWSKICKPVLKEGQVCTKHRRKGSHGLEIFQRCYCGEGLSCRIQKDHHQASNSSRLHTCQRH
Epidermal growth factor receptor (Homo sapiens), sequence (P00533 whole entry, looked up): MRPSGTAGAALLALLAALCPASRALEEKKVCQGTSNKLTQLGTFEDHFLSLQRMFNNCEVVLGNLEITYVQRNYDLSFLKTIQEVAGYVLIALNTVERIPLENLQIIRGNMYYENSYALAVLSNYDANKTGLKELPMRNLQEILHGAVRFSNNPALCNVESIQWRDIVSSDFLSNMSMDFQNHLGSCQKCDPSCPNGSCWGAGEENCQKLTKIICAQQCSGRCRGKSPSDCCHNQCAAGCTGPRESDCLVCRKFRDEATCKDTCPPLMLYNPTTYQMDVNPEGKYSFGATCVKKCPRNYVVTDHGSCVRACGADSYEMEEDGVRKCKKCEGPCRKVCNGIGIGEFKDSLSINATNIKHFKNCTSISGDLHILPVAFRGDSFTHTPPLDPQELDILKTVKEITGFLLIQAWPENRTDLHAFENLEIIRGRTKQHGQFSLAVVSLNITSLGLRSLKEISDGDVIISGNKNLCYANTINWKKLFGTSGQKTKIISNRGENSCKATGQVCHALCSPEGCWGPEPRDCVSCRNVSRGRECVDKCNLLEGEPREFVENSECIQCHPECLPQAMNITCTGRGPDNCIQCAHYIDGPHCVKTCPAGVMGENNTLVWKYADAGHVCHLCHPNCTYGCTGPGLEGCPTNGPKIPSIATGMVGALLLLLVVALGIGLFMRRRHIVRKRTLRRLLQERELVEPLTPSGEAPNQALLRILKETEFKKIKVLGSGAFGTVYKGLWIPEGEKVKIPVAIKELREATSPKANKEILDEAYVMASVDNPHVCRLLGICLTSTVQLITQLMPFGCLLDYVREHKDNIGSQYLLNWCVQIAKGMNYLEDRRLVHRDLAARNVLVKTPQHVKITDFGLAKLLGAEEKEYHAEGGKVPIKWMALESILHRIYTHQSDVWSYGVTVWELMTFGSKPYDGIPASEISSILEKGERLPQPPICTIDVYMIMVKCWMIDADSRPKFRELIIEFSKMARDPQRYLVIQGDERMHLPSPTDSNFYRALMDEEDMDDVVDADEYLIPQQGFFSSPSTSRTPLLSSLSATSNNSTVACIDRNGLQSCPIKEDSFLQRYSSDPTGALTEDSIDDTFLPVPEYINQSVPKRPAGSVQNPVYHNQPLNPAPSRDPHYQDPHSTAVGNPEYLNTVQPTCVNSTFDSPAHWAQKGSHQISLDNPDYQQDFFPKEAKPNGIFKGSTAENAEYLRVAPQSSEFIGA
Neurogenic locus notch homolog protein 3 (Homo sapiens), sequence (Q9UM47 whole entry, looked up): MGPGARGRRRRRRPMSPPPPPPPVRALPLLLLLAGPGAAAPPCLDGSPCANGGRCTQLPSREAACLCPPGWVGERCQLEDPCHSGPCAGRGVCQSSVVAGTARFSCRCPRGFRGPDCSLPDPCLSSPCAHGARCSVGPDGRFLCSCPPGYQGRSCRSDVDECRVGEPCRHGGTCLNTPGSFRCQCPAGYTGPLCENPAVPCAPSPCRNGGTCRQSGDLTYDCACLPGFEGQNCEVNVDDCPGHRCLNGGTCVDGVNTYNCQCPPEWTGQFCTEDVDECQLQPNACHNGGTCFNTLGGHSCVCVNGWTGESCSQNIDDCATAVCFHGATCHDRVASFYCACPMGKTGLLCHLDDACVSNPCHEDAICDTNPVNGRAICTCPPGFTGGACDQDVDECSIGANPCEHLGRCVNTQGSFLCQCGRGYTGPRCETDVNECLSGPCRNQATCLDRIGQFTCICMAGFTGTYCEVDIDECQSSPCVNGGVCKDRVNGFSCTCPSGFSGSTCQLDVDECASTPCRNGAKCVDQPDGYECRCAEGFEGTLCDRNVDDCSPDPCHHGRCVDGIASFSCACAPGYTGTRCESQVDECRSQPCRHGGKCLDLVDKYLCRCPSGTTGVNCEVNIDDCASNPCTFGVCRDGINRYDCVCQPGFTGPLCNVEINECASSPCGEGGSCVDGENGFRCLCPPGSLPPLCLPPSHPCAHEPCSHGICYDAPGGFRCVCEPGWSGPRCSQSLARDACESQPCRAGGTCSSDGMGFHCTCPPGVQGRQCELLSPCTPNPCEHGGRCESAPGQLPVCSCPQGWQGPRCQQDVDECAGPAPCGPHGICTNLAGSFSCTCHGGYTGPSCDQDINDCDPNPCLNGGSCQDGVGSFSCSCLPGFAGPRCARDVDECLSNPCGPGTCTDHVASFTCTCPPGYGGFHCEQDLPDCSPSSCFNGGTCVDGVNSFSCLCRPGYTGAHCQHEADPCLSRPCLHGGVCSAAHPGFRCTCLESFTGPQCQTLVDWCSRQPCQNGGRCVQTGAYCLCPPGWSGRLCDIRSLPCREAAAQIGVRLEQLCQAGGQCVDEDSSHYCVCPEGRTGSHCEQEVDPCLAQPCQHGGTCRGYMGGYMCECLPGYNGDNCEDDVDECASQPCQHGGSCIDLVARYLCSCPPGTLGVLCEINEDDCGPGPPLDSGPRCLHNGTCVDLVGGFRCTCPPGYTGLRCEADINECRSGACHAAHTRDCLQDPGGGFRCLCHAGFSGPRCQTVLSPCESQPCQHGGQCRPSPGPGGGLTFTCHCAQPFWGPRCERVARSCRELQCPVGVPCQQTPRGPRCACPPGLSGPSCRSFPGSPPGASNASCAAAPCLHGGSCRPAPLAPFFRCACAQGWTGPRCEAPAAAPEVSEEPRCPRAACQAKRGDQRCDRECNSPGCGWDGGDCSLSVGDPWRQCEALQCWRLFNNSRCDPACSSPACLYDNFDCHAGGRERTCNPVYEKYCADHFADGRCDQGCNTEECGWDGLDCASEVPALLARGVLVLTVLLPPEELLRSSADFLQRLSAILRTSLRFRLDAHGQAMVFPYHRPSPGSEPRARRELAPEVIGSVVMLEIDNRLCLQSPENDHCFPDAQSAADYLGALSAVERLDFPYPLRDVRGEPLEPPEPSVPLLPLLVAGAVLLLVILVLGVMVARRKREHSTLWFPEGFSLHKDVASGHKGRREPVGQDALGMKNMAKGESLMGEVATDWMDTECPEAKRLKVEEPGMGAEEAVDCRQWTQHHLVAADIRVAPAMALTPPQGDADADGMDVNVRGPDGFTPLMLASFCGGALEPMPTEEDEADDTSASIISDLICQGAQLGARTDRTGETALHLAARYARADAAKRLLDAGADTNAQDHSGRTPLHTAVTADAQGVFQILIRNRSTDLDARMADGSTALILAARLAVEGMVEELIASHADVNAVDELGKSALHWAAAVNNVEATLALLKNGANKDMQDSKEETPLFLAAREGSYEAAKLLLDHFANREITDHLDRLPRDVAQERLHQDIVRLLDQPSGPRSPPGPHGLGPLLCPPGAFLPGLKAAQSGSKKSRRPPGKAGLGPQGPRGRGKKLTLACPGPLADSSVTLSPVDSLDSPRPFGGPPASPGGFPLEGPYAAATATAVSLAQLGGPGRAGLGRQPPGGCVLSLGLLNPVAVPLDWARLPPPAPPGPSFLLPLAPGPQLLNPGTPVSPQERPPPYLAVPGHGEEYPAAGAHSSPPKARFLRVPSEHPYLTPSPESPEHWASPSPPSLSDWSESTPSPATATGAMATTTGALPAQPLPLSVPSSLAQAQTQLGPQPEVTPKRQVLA
Fibroblast growth factor 10 (Homo sapiens), sequence (O15520 whole entry, looked up): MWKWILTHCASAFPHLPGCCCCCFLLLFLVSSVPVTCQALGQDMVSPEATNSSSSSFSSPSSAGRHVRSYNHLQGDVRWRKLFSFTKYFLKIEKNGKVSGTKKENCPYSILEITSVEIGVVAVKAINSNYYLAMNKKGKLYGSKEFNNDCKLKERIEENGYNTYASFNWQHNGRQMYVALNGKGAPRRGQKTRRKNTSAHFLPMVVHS

SMILES	composite z-score [1]	z-score [2]	z-score [3]	z-score [4]	composite z-score [5]	z-score [6]	composite z-score [7]	composite z-score [8]	composite z-score [9]	composite z-score [10]	composite z-score [11]	composite z-score [12]	composite z-score [13]	z-score [14]	composite z-score [15]	composite z-score [16]	composite z-score [17]	composite z-score [18]	composite z-score [19]	composite z-score [20]
C=CCC(OC(C)=O)[C@@H]1[C@@H](N(Cc2cccc3ccccc23)C(=O)Cc2ccc(F)cc2)c2cc(OCCCO)ccc2N1C(=O)c1ccc2ccccc2c1 (stereo not given in full)	-0.209	-0.19 (inactive)	1.43 (inactive)	-0.235 (inactive)	0.226	0.693 (inactive)	0.0261	0.154	0.268	-0.0967	-0.246	-0.469	0.0515	-0.527 (inactive)	-0.134	0.0566	0.0199	0.565	0.301	1.24
CCCN1C(=O)[C@@]2(Cc3ccccc31)N=C(c1ccc(OCCCO)cc1)O[C@H]2c1ccccc1	1.46	-0.306 (inactive)	-7.39 (inactive)	0.99 (inactive)	2.58	-0.0139 (inactive)	0.235	0.643	0.355	0.0192	1.48	0.402	0.949	-1.46 (inactive)	0.988	1.23	-0.286	0.191	0.335	0.873
COCC(=C=CC[C@H](O)c1ccccc1OCCO)C[C@H](O)c1ccccn1	1.14	0.636 (inactive)	-0.422 (inactive)	-0.505 (inactive)	3.35	0.723 (inactive)	-0.138	0.808	-0.0439	0.122	0.34	-0.201	-0.0336	0.0209 (inactive)	0.207	-0.115	-0.299	-0.114	-0.0344	0.41
Cc1ccc(F)cc1S(=O)(=O)N[C@@H]1CCN(Cc2ccc(Br)cc2)C1	-0.268	-1.47 (inactive)	-17.4 (active)	-1.73 (inactive)	-1.04	-1.12 (inactive)	-0.161	1.21	0.895	-0.0455	0.0002	-0.16	-0.418	-1.12 (inactive)	0.69	-0.751	0.529	0.752	0.677	0.359
C=CCN1C(=O)[C@]2(CCS(=O)(=O)c3ccccc3)N=C(c3ccc(OCCCO)cc3)O[C@@H]2c2ccccc21	1.54	-0.523 (inactive)	-1.16 (inactive)	2.46 (inactive)	3.65	0.624 (inactive)	0.0416	1.49	1.1	0.0574	1.38	-0.317	0.7	-1.81 (inactive)	0.732	1.29	0.387	1.43	0.466	1.18
NC(=O)[C@H]1[C@@H]2C(=O)O[C@@H](c3ccccc3)[C@@H](c3ccccc3)N2[C@@H](c2ccc(OCCO)cc2)[C@]12C(=O)Nc1ccc(C#CCCO)cc12	1.41	1.62 (inactive)	0.547 (inactive)	3.63 (inactive)	1.7	-0.595 (inactive)	-0.0636	0.425	0.164	0.0932	0.912	0.313	0.485	0.728 (inactive)	0.251	0.608	0.189	0.255	0.24	0.779
O=C1N(Cc2ccccc2)c2ccccc2C[C@]12N=C(c1ccc(OCCCO)cc1)O[C@@H]2c1ccccc1	1.21	1.1 (inactive)	0.6 (inactive)	5.61 (inactive)	2.42	0.316 (inactive)	0.102	0.885	1.03	-0.0549	0.25	0.035	0.333	0.214 (inactive)	0.796	0.914	0.498	0.935	0.271	0.736
CC(C)NC(=O)[C@@]1(C)c2ccccc2C(=O)N(Cc2ccc(OC(F)(F)F)cc2)[C@H]1c1ccc(CO)cc1	0.911	0.738 (inactive)	-0.784 (inactive)	-1.38 (inactive)	2.32	-1.55 (inactive)	-0.221	-0.748	-0.284	-0.349	1.43	-0.0863	0.77	-1.08 (inactive)	-0.962	-0.85	-1.43	-1.19	-1.25	-1.03
CCOC(=O)C1=C[C@@H](C(C)(C)C)N(S(=O)(=O)c2ccc(C)cc2)[C@H]1c1cccc2ccccc12	0.735	2.23 (inactive)	2.75 (inactive)	2.97 (inactive)	2.36	-0.296 (inactive)	-0.034	0.171	1.09	-0.0828	0.462	0.166	0.562	-0.134 (inactive)	0.242	0.936	-0.138	0.7	-0.412	0.997
[N-]=[N+]=Nc1ccccc1C[C@]1(C(=O)NCCN2CCOCC2)COC(c2ccc(OCCCO)cc2)=N1	1.29	-0.877 (inactive)	-2.27 (inactive)	-1.46 (inactive)	3.03	2.56 (inactive)	0.194	0.0424	0.0221	0.0433	1.01	0.424	0.909	-0.388 (inactive)	0.318	1.3	-0.408	-0.264	0.234	0.472
